Measured values from PubChem BioAssay.
For part of these data: Results with a measured potency or affinity are listed apart. Calls of active or inactive are those of the source.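 The calls were made as follows, unless noted: active = dose curve with midpoint inside tested range, moderate steepness, plateau gap beyond fit error, low compound glow and bead-link interference; inactive = the rest.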

Key:
[1] = target: Cell division control protein 42 homolog (Homo sapiens) (UniProt P60953); test: activated mutant Cdc42 GTP-binding inhibitors, dose response, biochemical, multiplex bead flow cytometry, Bodipy-FL-GTP (AID 1333;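 active = fitted half-maximal concentration within the tested dose range, moderate curve steepness, a statistically real signal drop, and little compound fluorescence or tag-binding interference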)
Cell division control protein 42 homolog (Homo sapiens), sequence (P60953 whole entry, looked up): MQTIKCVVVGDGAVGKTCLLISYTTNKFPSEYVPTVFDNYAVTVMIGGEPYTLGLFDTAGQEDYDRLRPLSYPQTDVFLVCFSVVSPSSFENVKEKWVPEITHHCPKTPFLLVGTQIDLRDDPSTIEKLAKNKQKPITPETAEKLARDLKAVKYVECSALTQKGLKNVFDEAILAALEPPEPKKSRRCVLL

[2] = target: Cell division control protein 42 homolog (Homo sapiens) (UniProt P60953); test: wildtype Cdc42 GTP-binding inhibitors, dose response, biochemical, multiplex bead flow cytometry, Bodipy-FL-GTP (AID 1334;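 active = fitted half-maximal concentration within the tested range, moderate curve steepness, significant signal drop, and little compound fluorescence or bead-linkage interference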); settings: bead-based flow cytometry, Bodipy-FL-GTP binding to GST-Cdc42; at 100 µM (top of the series) unless noted
[3] = target: GTPase HRas (Homo sapiens) (UniProt P01112); test: inhibitors of GTP binding to wildtype Ras, dose response, biochemical, multiplex bead flow cytometry (AID 1335;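 active = fitted half-maximal concentration within 10 nM to 100 µM, steepness 0.5 to 2, significant signal drop, low assay interference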); settings: bead-based flow cytometry, Bodipy-GTP binding to GST-Ras; at 100 µM (top of the series) unless noted
GTPase HRas (Homo sapiens), sequence (P01112 whole entry, looked up): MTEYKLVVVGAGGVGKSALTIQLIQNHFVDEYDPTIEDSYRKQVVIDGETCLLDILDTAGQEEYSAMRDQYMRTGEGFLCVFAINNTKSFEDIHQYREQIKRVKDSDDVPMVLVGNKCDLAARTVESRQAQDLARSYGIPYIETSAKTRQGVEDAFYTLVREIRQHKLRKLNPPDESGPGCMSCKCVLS

[4] = system: Ras-related protein Rab-7a (dog), GTP binding; test: Rab7 GTP binding inhibitors, potency, dose response, biochemical, wildtype, multiplex bead flow cytometry (AID 1336; call rule not given here)
[5] = target: Ras-related C3 botulinum toxin substrate 1 (Homo sapiens) (UniProt P63000); test: wildtype Rac1 GTP binding inhibitors, dose response, biochemical, multiplex bead flow cytometry (AID 1340); settings: GST-Rac1 beads, Bodipy-FL-GTP binding; at 100 µM (top of the series) unless noted
[6] = target: GTPase HRas (Homo sapiens) (UniProt P01112); test: activated Ras mutant GTP binding inhibitors, dose response, biochemical, multiplex bead flow cytometry (AID 1341;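 active = dose-response curve with midpoint inside the tested range, moderate steepness, significant amplitude and little compound fluorescence or bead-attachment interference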;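 also: GST-tagged constitutively activated Ras mutant immobilized on beads and multiplexed with other GTPases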)

Row | Structure (SMILES) | outcome [1] | fluorescence, percent of control (lower = inhibition) [2] [%] | GTP binding, percent of control [3] [%] | outcome [4] | GTP binding signal, raw median fluorescence (lower = inhibition) (MCF (arbitrary fluorescence units)) [5] | outcome [6]
1 | O=C(Nc1ccc(S(=O)(=O)N2CCCc3ccccc32)cc1)C1CCCO1 (stereo not given) | inactive | 33.2 | 79.9 | inactive | 286 | inactive
2 | CCOC(=O)CCCCC(=O)c1[nH]c(=O)[nH]c1CSc1nnc2c3cc(Br)ccc3n(C)c2n1 | inactive | 34.4 | 80.3 | inactive | 167 | inactive
3 | O=C(Nc1sc2c(c1C(=O)O)CCCCC2)c1ccccc1 | inactive | 29.3 | 74.3 | inactive | 201 | inactive
4 | Cc1ccc(C)c(OCCSc2nc3ccccc3n2CC(=O)O)c1 | inactive | 59.6 | 88.1 | inactive | 29.2 | inactive
5 | CCC(/C=C1\Sc2ccc(OC)cc2N1CCO)=C\c1sc2ccc(OC)cc2[n+]1CCO | inactive | 22.6 | 46.8 | inactive | 187 | inactive
6 | O=S(=O)(Cc1ccccc1)N1CCc2ccccc21 | inactive | 48.6 | 63.7 | inactive | 202 | inactive
7 | Cc1ccc2c(c1)c1nnc(SCC(=O)N3CCCc4ccccc43)nc1n2CC(=O)O | inactive | 17.6 | 37.8 | inactive | 96.4 | inactive
8 | N#CC(C#N)=C(Nc1ccc(F)cc1)SCc1cccc(Br)c1 | inactive | 45.8 | 61.7 | inactive | 181 | inactive
9 | Cc1ccc(S(=O)(=O)c2cc3c(=O)n4ccccc4nc3n(C)c2=N)cc1 | inactive | 31.2 | 65.8 | inactive | 158 | inactive
10 | O=[N+]([O-])c1cc(Br)c(O)c(C=Nc2ccc(N3CCOCC3)cc2)c1 | inactive | 30.7 | 79.8 | inactive | 218 | inactive
11 | Nc1[nH]n2c(=O)c3c(nc2c1N=Nc1ccccc1)CCCC3 | inactive | 31 | 41.6 | inactive | 109 | inactive
12 | COc1ccccc1-n1cc([C@@H]2C[C@H]3CN(c4ccccc4)C(=O)[C@]34CCCN24)cn1 | inactive | 71.8 | 119 | inactive | 293 | inactive
13 | COc1ccc(OC)c(S(=O)(=O)Nc2ccc(O)c(Sc3ncn[nH]3)c2)c1 | inactive | 48.6 | 65.1 | inactive | 189 | inactive
14 | CCC(=O)N=C1SC2CS(=O)(=O)CC2N1c1cccc(OC)c1 (stereo not given) | inactive | 89 | 162 | inactive | 180 | inactive
15 | O=C(CCc1ccccn1)N1CCCC(CNS(=O)(=O)c2cccs2)C1 (stereo not given) | inactive | 36.9 | 82.7 | inactive | 279 | inactive
16 | CCCCCOC(=O)c1ccccc1C(=O)O | inactive | 134 | 220 | inactive | 275 | inactive
17 | CCOC(=O)c1c(C)[nH]c(C)c1C(=O)COc1ncnc2cc([N+](=O)[O-])ccc12 | inactive | 33.9 | 76.2 | inactive | 186 | inactive
18 | CCOc1cc(/C=N/NC(=O)C(C)Sc2ccccc2)ccc1O (stereo not given) | inactive | 31.8 | 73.5 | inactive | 165 | inactive
19 | Cc1ccccc1-n1c(SCc2c(C)noc2C)nnc1-c1cccnc1 | inactive | 104 | 179 | inactive | 195 | inactive
20 | COc1ccc(-c2csc(NC(=O)Cc3cccc4ccccc34)c2C(=O)O)cc1 | inactive | 27.2 | 66.7 | inactive | 187 | inactive

Row | Structure (SMILES) | outcome [1] | fluorescence, percent of control (lower = inhibition) [2] [%] | GTP binding, percent of control [3] [%] | outcome [4] | GTP binding signal, raw median fluorescence (lower = inhibition) (MCF (arbitrary fluorescence units)) [5] | outcome [6]
21 | CCCCn1c(SCC(=O)c2ccccc2)nc2c1c(=O)[nH]c(=O)n2C | inactive | 48.7 | 61.3 | inactive | 197 | inactive
22 | Cc1ccc(C(=O)OCc2nnc(-c3ccc(Br)cc3)o2)cc1 | inactive | 31.8 | 78.1 | inactive | 241 | inactive
23 | CCN(CC)c1ccc(/C=C(/C#N)c2nc3ccc(C)cc3[nH]2)c(OC(C)C)c1 | inactive | 96.1 | 108 | inactive | 264 | inactive
24 | Cc1ccc(CS(=O)(=O)c2ccccc2-c2nnc(-c3ccc(Cl)cc3)o2)cc1 | inactive | 88.2 | 156 | inactive | 181 | inactive
25 | COc1ccccc1OCc1cccc(C(=O)O)c1 | inactive | 64.9 | 92.8 | inactive | 42 | inactive
26 | Oc1ccc(NC(=S)N=Nc2c(O)[nH]c3ccc(Br)cc23)cc1 | inactive | 33.1 | 78.4 | inactive | 200 | inactive
27 | O=c1c2ccccc2nc2c3ccccc3c(NCc3cccnc3)nn12 | inactive | 27.9 | 71.5 | inactive | 157 | inactive
28 | O=c1[nH]c2sc3c(c2c2nncn12)CCCC3 | inactive | 23.4 | 59.2 | inactive | 103 | inactive
29 | CCCOC(=O)NC1CCS(=O)(=O)C1 (stereo not given) | inactive | 99.8 | 159 | inactive | 198 | inactive
30 | O=C(Nc1ccccc1F)c1ccccc1-c1ccccc1 | inactive | 47.5 | 60.2 | inactive | 203 | inactive
31 | O=C(C1CCCO1)N1CCN(C(=S)Nc2ccccc2C(F)(F)F)CC1 (stereo not given) | inactive | 53.3 | 64.3 | inactive | 208 | inactive
32 | COc1ccccc1OCc1ccoc1C(=O)O | inactive | 62.9 | 87 | inactive | 35.8 | inactive
33 | COc1ccc(/C=N/NC(=O)CSc2n[nH]c(=O)[nH]c2=O)cc1 | inactive | 53.1 | 69.6 | inactive | 0 | inactive
34 | Cc1cccc(CNc2nc(C)ccc2C(=O)O)c1 | inactive | 60.7 | 218 | inactive | 58 | inactive
35 | O=C(Oc1cccc(O)c1)C1CCCCC1 | inactive | 36.8 | 81.6 | inactive | 296 | inactive
36 | CCCc1cc(-n2ccnc2)n2c(nc3ccccc32)c1C#N | inactive | 172 | 195 | inactive | 212 | inactive
37 | O=[N+]([O-])c1ccc(/C=C/C2=NN(c3ccccc3)C(c3ccco3)C2)cc1 (stereo not given) | inactive | 135 | 132 | inactive | 258 | inactive
38 | CC(C)(C)C#CC(=O)c1ccc([N+](=O)[O-])cc1 | inactive | 37.9 | 196 | inactive | 49.6 | inactive
39 | COc1ccc(-c2csc(C3=C(O)CN(C(C)C)C3=N)n2)cc1OC | inactive | 31.9 | 73.2 | inactive | 181 | inactive
40 | CCCNC(=O)C(=O)NCc1ccccn1 | inactive | 41.2 | 91.1 | inactive | 323 | inactive

Row | Structure (SMILES) | outcome [1] | fluorescence, percent of control (lower = inhibition) [2] [%] | GTP binding, percent of control [3] [%] | outcome [4] | GTP binding signal, raw median fluorescence (lower = inhibition) (MCF (arbitrary fluorescence units)) [5] | outcome [6]
41 | O=C(O)c1ccc(CSCc2ccccc2Cl)o1 | inactive | 57.8 | 79.8 | inactive | 30.2 | inactive
42 | CCC1CCCCN1S(=O)(=O)c1ccc(NC(=O)CSc2ncccc2C(=O)O)cc1 (stereo not given) | inactive | 43.1 | 57.5 | inactive | 109 | inactive
43 | CCN1/C(=C/C=C/c2oc3ccc4ccccc4c3[n+]2CC)Oc2ccc3ccccc3c21 | inactive | 59.4 | 108 | inactive | 275 | inactive
44 | C=CCc1ccccc1OCc1cccc(C(=O)O)c1 | inactive | 78.7 | 99.3 | inactive | 56.1 | inactive
45 | CC(C)CCNC(=O)CN(CCCN1CCOCC1)C(=O)Cn1nnc(-c2ccc(F)cc2)n1 | inactive | 98.9 | 180 | inactive | 184 | inactive
46 | O=C(O)C1=C[C@H](c2ccc(C(F)(F)F)cc2)C[C@H](OCc2ccc(CO)cc2)O1 | inactive | 30.2 | 87.2 | inactive | 246 | inactive
47 | COc1ccc(-c2nn(-c3ccccc3)cc2C(=O)NCCCn2ccnc2)cc1 | inactive | 49.1 | 61.1 | inactive | 202 | inactive
48 | N#Cc1c(-c2cccc(Br)c2)cc(-c2ccco2)[nH]c1=O | inactive | 23.1 | 58.9 | inactive | 182 | inactive
49 | COc1cccc(/C=N/Nc2nn3cnnc3c3ccccc23)c1 | inactive | 36.5 | 47.3 | inactive | 120 | inactive
50 | COc1ccc(OC)c(CNCc2sc(C(=O)O)cc2C)c1 | inactive | 59.9 | 81.9 | inactive | 32.8 | inactive
51 | O=C(/C=C/c1c(Cl)nc2ccccn12)N1CCCCC1 | inactive | 33.3 | 80.9 | inactive | 245 | inactive
52 | Nc1nn2c(-c3ccccc3)cc(=O)[nH]c2c1N=Nc1ccc(O)cc1 | inactive | 33.3 | 75.4 | inactive | 188 | inactive
53 | CCOc1ccccc1CNCc1sc(C(=O)O)cc1C | inactive | 59.6 | 79.1 | inactive | 33.1 | inactive
54 | Cc1nc2cc(C(=O)NCc3ccc4c(c3)OCO4)ccc2n1-c1ccc(Br)cc1 | inactive | 42.6 | 62.2 | inactive | 172 | inactive
55 | COc1ccccc1NC(=O)CSc1ccc2nnc(-c3cccnc3)n2n1 | inactive | 36.4 | 49 | inactive | 114 | inactive
56 | COc1ccc(OC)c(C(C(=O)NCc2ccco2)N(C(=O)Cn2nnc3ccccc32)C2CC2)c1 (stereo not given) | inactive | 47.2 | 58 | inactive | 0 | inactive
57 | COc1cc(/C=C/C(=O)Nc2ccc3nc4n(c(=O)c3c2)CCCC4)cc(OC)c1OC | inactive | 32.7 | 72 | inactive | 200 | inactive
58 | O=C1CC(c2ccc(F)cc2)Sc2ccccc2N1 (stereo not given) | inactive | 101 | 170 | inactive | 207 | inactive
59 | Cc1c(C=O)c2ccccn2c1C(=O)c1cccc([N+](=O)[O-])c1 | inactive | 31.4 | 76.8 | inactive | 242 | inactive
60 | O=C(O)Cn1c(SCCOc2ccccc2Cl)nc2ccccc21 | inactive | 60.2 | 86.5 | inactive | 30.5 | inactive
